Screening results (PubChem)
This is a sample that favours compounds with a hit; in the whole collection about 7.3% have one here.
ELG1 genotoxic = qHTS screen for small molecules that induce genotoxicity in human embryonic kidney (HEK293T) cells expressing luciferase-tagged ELG1; AID 504466, 2011; actives 1.3% (n = 330,000); HEK293T ELG1-luciferase reporter, luminescence, 16 h; Potency, µM (series often up to 46 µM), for the others: at the highest dose activity change, positive = activation, usual class: activators; further: % of control where 0% means no effect; nearly all actives have a fitted effect of over 60% in size
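Luminescence read-out: rising ELG1-luciferase signal, reflecting elevated ELG1 protein under genetic stress, flags genotoxic compounds. Cells were treated for 16 hr at 37 °C before ONE-Glo detection.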
NPC1 promoter act = qHTS Assay for NPC1 Promoter Activators. Huh7 NPC1 promoter luciferase reporter, 24 h. Potency, µM (titrated, usually from 9.22 µM), for inactives: at the highest dose activation, usual class: activators. actives 2.4% (n = 320,000). AID 485313, 2010; further: % of control where 0% means no effect; nearly all actives have a fitted effect of over 60% in size
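Luminescence from an NPC1 promoter-driven luciferase reporter in stably transfected Huh7 cells was measured after 24 h compound treatment at 37 °C, followed by 10 min ambient incubation with luciferase detection reagent.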
Luc counter = Counterscreen for Luciferase (Kinase-Glo TM) Inhibition | AID 1379, 2008 | Kinase-Glo luciferase, ATP luminescence, 8 min | actives 0.28% (n = 200,000) | Potency, µM (series often up to 38.3 µM), for inactives: at the top dose activity change, negative = inhibition, actives largely listed as inhibitors; further: on the % scale 0 is the no-effect control and ±100 the full control effect; nearly all actives have a fitted effect of over 60% in size
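Compounds were added to a substrate mix at pH 7.2 (50 mM imidazole, 10 uM ATP, within the enzyme's linear range), followed by Kinase-Glo detection reagent; luminescence was measured after 8 minutes at ambient temperature.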
FLuc counter = qHTS profiling assay for firefly luciferase inhibitor/activator using purifed enzyme and Km concentrations of substrates (counterscreen for miR-21 project) | actives 6.9% (n = 360,000) | AID 588342, 2011 | Luciferin 4-monooxygenase (Photinus pyralis), P08659 | purified FLuc, Km substrates, luminescence inhibition | Potency, µM (titrated, usually from 57.5 µM), for the others: at the highest dose activity change, negative = inhibition, hits mostly inhibitors;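 further: plate controls were vehicle for no effect and reference inhibitor for full effect; nearly all actives have a fitted effect of over 55% in size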
Target sequence (P08659 whole entry, looked up): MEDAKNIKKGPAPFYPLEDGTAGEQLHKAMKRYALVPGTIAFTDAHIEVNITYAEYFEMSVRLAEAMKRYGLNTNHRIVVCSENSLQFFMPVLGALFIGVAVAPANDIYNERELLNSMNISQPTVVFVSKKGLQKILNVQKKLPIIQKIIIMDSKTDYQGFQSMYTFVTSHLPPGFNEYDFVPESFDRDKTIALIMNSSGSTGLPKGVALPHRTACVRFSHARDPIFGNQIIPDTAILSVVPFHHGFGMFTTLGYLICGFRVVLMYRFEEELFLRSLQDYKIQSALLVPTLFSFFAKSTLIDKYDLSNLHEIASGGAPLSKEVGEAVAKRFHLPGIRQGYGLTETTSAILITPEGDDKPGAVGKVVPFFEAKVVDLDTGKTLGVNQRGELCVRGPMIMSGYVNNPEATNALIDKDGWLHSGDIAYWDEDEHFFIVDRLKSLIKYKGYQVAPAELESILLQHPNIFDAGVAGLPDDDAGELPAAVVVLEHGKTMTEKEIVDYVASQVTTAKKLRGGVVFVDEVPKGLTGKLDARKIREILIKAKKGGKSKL
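Purified P. pyralis luciferase (10nM final) with 10uM D-luciferin and 10uM ATP (Km levels) in 50mM Tris acetate pH 7.5, 10mM Mg acetate, 0.01% Tween-20, 0.05% BSA; qHTS 6-point titration, ~60 µM downward; luminescence read.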
Rab9 prom act = qHTS Assay for Rab9 Promoter Activators. actives 2.8% (n = 320,000). AID 485297, 2010. Potency, µM (doses to about 9.22 µM), inactives show at the top dose activation, negative = inhibition, most hits filed as activators. Huh7 Rab9 promoter-luciferase reporter, luminescence, 24 h; further: % of control where 0% means no effect; nearly all actives have a fitted effect of over 60% in size
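Cells were plated at 1500 per well in reduced-serum medium with 10% FBS and left 2 h. Compound in DMSO was then added for 24 h at 37 °C. Reporter signal was read by luminescence after 10 min with luciferase detection reagent.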
SMN2 splice enh = qHTS Assay for Enhancers of SMN2 Splice Variant Expression; actives 2.8% (n = 210,000); HEK293 SMN2-luciferase splicing reporter, luminescence, 30-36 h; Potency, µM (doses to about 46.1 µM), inactives show top-dose activity change, positive = activation, most hits filed as activators; AID 1458, 2008; further: % of control where 0% means no effect; nearly all actives have a fitted effect of over 55% in size
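HEK293 cells carry an SMN2 minigene-luciferase reporter in which exon 7 inclusion puts luciferase in frame. Cells were seeded at 2000 cells/well, attached for 10-12 hours, then exposed to compounds for 30-36 hours at 37C before ONE-Glo luminescence.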
Numbers without * were called inactive; [ ] = another dose, or the depositor's remark. The call rests on the fitted dose curve; in most records, active means well fitted curve in the direction sought with a large enough effect; inconclusive means small, poorly fitted or top-dose-only effect, or another doubt; inactive means no such curve, though single readings can be large; an effect the other way counts as inactive or inconclusive. Potency means the concentration at half of the fitted maximal effect.

What do the screens show for `c1ccn2cc(CSC3=NCCS3)nc2c1`?
ELG1 genotoxic: inconclusive; NPC1 promoter act: inconclusive; Luc counter: -8.6%; FLuc counter: 19µM*; Rab9 prom act: inconclusive; SMN2 splice enh: inconclusive

How did Cc1cc(C)cc(C(=O)OCC(=O)N2CCCC2)c1 do in these assays?
ELG1 genotoxic: 4.6%; NPC1 promoter act: 4.2%; FLuc counter: -3.1%; Rab9 prom act: 5.7%

Results for COCC(=O)Nc1ccc(Br)cc1C ?
ELG1 genotoxic: 2.7%; NPC1 promoter act: -1.0%; Luc counter: -4.3%; FLuc counter: 6.1%; Rab9 prom act: -2.7%; SMN2 splice enh: -2.5%

How did Cc1cc(C(=O)NNC(=O)CN2C(=O)NC3(CCCCC3)C2=O)c(C)o1 do in these assays?
ELG1 genotoxic: -0.5%; NPC1 promoter act: -1.3%; FLuc counter: -0.6%; Rab9 prom act: -1.4%

Results for Cn1c(=NC(=O)c2ccccc2[N+](=O)[O-])sc2cc(S(C)(=O)=O)ccc21 ?
ELG1 genotoxic: 8.2µM*; NPC1 promoter act: 0.355µM*; Luc counter: -6.5%; FLuc counter: 0.536µM*; Rab9 prom act: 0.562µM*; SMN2 splice enh: 2.24µM*

Results for Fc1ccc(-c2csc(-c3cccnc3)n2)cc1F ?
ELG1 genotoxic: 11.5%; NPC1 promoter act: inconclusive; FLuc counter: inconclusive; Rab9 prom act: inconclusive

What do the screens show for `CC1Oc2ccccc2C=C1/C=N/NC(=O)c1ccccc1O` (stereo not drawn)?
ELG1 genotoxic: -3.0%; NPC1 promoter act: inconclusive; Luc counter: -5.2%; FLuc counter: 1.69µM*; Rab9 prom act: inconclusive; SMN2 splice enh: 12.6µM*

Results for COc1ccc(C(=O)Nn2c(SCC(=O)NC3CCCC3)nc3ccccc3c2=O)cc1 ?
ELG1 genotoxic: inconclusive; NPC1 promoter act: 3.16µM*; Luc counter: -8.8%; FLuc counter: 9.53µM*; Rab9 prom act: 0.891µM*; SMN2 splice enh: -41.1%

Results for COc1ccc(-n2ncc3c(N4CCN(c5cccc(C)c5)C(C)C4)ncnc32)cc1 (stereo not drawn) ?
FLuc counter: -2.3%

What do the screens show for `COc1ncccc1-c1nnn(-c2ccccc2)n1`?
ELG1 genotoxic: 8.2µM*; NPC1 promoter act: 1.78µM*; FLuc counter: 3.38µM*; Rab9 prom act: 0.708µM*

Results for BrCCOCCOc1ccc2ccccc2c1 ?
ELG1 genotoxic: inconclusive; NPC1 promoter act: inconclusive; Luc counter: -0.1%; FLuc counter: 15.1µM*; Rab9 prom act: inconclusive; SMN2 splice enh: inconclusive

Results for O=C(/C=C/N1CCOCC1)c1cc2ccccc2o1 ?
ELG1 genotoxic: inconclusive; NPC1 promoter act: 3.55µM*; Luc counter: -1.5%; FLuc counter: 9.53µM*; Rab9 prom act: 3.98µM*; SMN2 splice enh: 11.2µM*

How did CN1N=C(/C=C/c2ccccc2)CCC1=O do in these assays?
ELG1 genotoxic: inconclusive; NPC1 promoter act: -24.3%; Luc counter: inconclusive; FLuc counter: inconclusive; Rab9 prom act: inconclusive; SMN2 splice enh: inconclusive

What do the screens show for `O=C(c1cc2c(s1)-c1ccccc1OC2)N1CCCC1`?
ELG1 genotoxic: inconclusive; NPC1 promoter act: inconclusive; Luc counter: -1.3%; FLuc counter: 12µM*; Rab9 prom act: 2.82µM*; SMN2 splice enh: -22.1%

How did O=C(Nc1ccc(-c2n[nH]c(=S)o2)cc1)c1ccccc1Br do in these assays?
ELG1 genotoxic: 3.2%; NPC1 promoter act: 3.6%; FLuc counter: 15.1µM*; Rab9 prom act: -0.8%

What do the screens show for `CN(C)c1ccc(NC(=O)Cn2cc(S(=O)(=O)Cc3ccccc3Cl)c3ccccc32)cc1`?
FLuc counter: 9.53µM*

What do the screens show for `Cc1cccc(Nc2nc(-c3ccc4c(c3)OCCO4)cs2)c1`?
ELG1 genotoxic: 2.31µM*; NPC1 promoter act: 2µM*; Luc counter: -4.0%; FLuc counter: 2.69µM*; Rab9 prom act: 0.891µM*; SMN2 splice enh: 11.2µM*

What do the screens show for `CCOP(=O)(OCC)c1nc(-c2ccccc2)oc1N1CCCCC1`?
ELG1 genotoxic: 0.5%; NPC1 promoter act: -3.4%; FLuc counter: 0.9%; Rab9 prom act: 1.6%

What do the screens show for `CCOC(=O)N1CCN(C(=O)Nc2ccc3nc(C)sc3c2)CC1`?
ELG1 genotoxic: 6.2%; NPC1 promoter act: 0.4%; Luc counter: -2.7%; FLuc counter: 5.6%[2.3 µM]; Rab9 prom act: -0.4%; SMN2 splice enh: inconclusive

What do the screens show for `CC(=O)Nc1ccc(N=Cc2ccc(OCc3ccccc3)cc2)cc1`?
ELG1 genotoxic: inconclusive; NPC1 promoter act: -2.5%; Luc counter: -2.0%; FLuc counter: 23.9µM*; Rab9 prom act: 0.3%; SMN2 splice enh: inconclusive

Results for COc1ccccc1-c1cc(C(=O)NCc2ccco2)no1 ?
ELG1 genotoxic: 8.7%; NPC1 promoter act: 13.6%; Luc counter: 0.4%; FLuc counter: 15.1µM*; Rab9 prom act: 0.3%; SMN2 splice enh: 0.5%

Results for c1ccc2ncc(-n3cnnn3)cc2c1 ?
ELG1 genotoxic: 9.7%; NPC1 promoter act: 7.0%; Luc counter: -0.8%; FLuc counter: -3.6%; Rab9 prom act: 0.4%; SMN2 splice enh: -4.9%

Results for Cc1cc(C)n2cc(CSc3nnc(SCc4cn5c(C)cc(C)nc5n4)s3)nc2n1 ?
ELG1 genotoxic: -0.6%; NPC1 promoter act: 2.1%; Luc counter: -3.1%; FLuc counter: -1.1%; Rab9 prom act: -3.6%; SMN2 splice enh: 11.6%

How did O=C(Nc1ccc(Br)cc1)C1CC(O)CN1C(=O)OCc1ccccc1 (stereo not drawn) do in these assays?
ELG1 genotoxic: -1.6%; NPC1 promoter act: 0.5%; FLuc counter: -0.5%; Rab9 prom act: -0.6%

How did O=C(O)/C(=C\c1ccccc1)c1ccccc1 do in these assays?
ELG1 genotoxic: 0.4%; NPC1 promoter act: 0.3%; Luc counter: -4.1%[7.66 µM]; FLuc counter: -11.3%; Rab9 prom act: -5.6%; SMN2 splice enh: -2.6%[9.22 µM]

Results for COc1cc(C(=O)NCC(=O)N/N=C/c2c(C)[nH]c3ccccc23)cc(OC)c1OC ?
ELG1 genotoxic: 0.8%; NPC1 promoter act: 1.8%; FLuc counter: -1.9%; Rab9 prom act: -4.5%

What do the screens show for `CCCOC(=O)c1ccc(NC(=O)C2CCCO2)cc1` (stereo not drawn)?
ELG1 genotoxic: inconclusive; NPC1 promoter act: inconclusive; Luc counter: -1.2%; FLuc counter: inconclusive; Rab9 prom act: 3.98µM*; SMN2 splice enh: inconclusive
